Screens as filed in PubChem.
Shown are actives, neighbours in structure and some others; about 5.3% of the full set was active somewhere.
IMPase cell inh = cell-permeable inhibitors of inositol monophosphatase (IMPase) | CHO-M1 cells, IP1 accumulation, HTRF TR-FRET ratio | AID 901 | 120,000 tested, under 10 active | inhibition (IP1 accumulation), % at 46.1 µM | P97697; active = well fitted curve in the direction sought with a large enough effect in the signal ratio, not every such curve was filed as active; inconclusive = small, poorly fitted or top-dose-only effect, or a change in a side signal; inactive = no such curve, though single readings can be large or run the other way; the % refers to the signal ratio;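 also: cells stimulated with carbachol in lithium chloride buffer; plate controls were DMSO basal wells for no effect and reference inhibitor wells for full effect; higher means more IMPase inhibition seen as more IP1 and lower FRET ratio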
Target sequence (P97697 whole entry, looked up): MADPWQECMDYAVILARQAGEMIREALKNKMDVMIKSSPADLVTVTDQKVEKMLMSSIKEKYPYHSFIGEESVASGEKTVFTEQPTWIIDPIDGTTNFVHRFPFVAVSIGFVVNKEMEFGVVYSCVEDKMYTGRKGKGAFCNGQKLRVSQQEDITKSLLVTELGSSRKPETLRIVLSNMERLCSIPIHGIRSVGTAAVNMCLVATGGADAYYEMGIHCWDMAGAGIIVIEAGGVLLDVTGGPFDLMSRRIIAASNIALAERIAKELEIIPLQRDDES
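Carbachol-driven Gq signalling in CHO-M1 cells (2000/well) generates IP1. Compounds that block IMPase raise IP1 and so reduce the FRET signal from Eu-anti-IP1 and d2-IP1 after a 10 min room-temperature lysis.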
HPGD inh = blocks human HPGD enzyme activity; P15428; Potency, µM, for inactives: at the highest dose activity change, negative = inhibition, actives largely listed as inhibitors; 150,000 compounds, 4.3% hits; purified HPGD, NADH fluorescence kinetic, PGE2 substrate; active = well fitted inhibition curve with a large enough effect, not every such curve was filed as active; inconclusive = small, poorly fitted or top-dose-only effect, or another doubt; inactive = no such curve, though single readings can be large or run the other way; also: potency is read from the fitted curve at half-maximal effect
Target sequence (P15428 whole entry, looked up): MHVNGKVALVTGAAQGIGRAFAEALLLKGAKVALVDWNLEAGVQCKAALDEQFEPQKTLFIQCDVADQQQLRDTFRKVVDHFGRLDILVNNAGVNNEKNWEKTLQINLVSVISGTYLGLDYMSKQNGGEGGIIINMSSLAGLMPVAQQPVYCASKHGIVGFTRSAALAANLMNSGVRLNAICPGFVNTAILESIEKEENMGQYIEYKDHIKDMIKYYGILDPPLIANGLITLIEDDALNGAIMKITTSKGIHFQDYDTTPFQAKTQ
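NADH formation kinetics: reaction with 30 uM PGE2 and 1 mM NAD+ (final), 20 nM enzyme, Tris-HCl pH 8 with Tween 20, after 15 min compound preincubation at room temperature. Fluorescence change, last versus first of five reads.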
12-hLO inh = 12-hLO (ALOX12) enzyme inhibition | P18054 | purified 12-hLO, xylenol orange hydroperoxide absorbance | Potency, µM (titrated, usually from 57.1 µM), for inactives: top-dose activity change, negative = inhibition, hits mostly inhibitors | 150,000 compounds, 0.12% hits; also: potency is read from the fitted curve at half-maximal effect; nearly all actives have a fitted effect of over 55% in size
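Hydroperoxide formation by human 12-lipoxygenase from 40 uM arachidonic acid was followed colorimetrically via ferric-xylenol orange complex, using the 573/405 nm absorbance ratio. Enzyme concentration was 150 nM, with 30 min reaction at room temperature.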
ALOX15B inhib = inhibitors of human 15-lipoxygenase 2 (ALOX15B) | O15296 | purified 15hLO-2, xylenol orange hydroperoxide absorbance | Potency, µM (top dose mostly 57.1 µM), inactives show at the top dose activity change, negative = inhibition, hits mostly inhibitors | 110,000 compounds, 0.56% hits; also: potency is read from the fitted curve at half-maximal effect; nearly all actives have a fitted effect of over 60% in size
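Purified human 15hLO-2 (50 nM) preincubated 15 min with compound, then 45 uM arachidonic acid for 90 min at RT in 25 mM Hepes pH 7.5, 0.01% Triton X-100. Hydroperoxide detected by Fe-xylenol orange; 573/405 nm absorbance ratio.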
IMPase Li inh = membrane-permeable IMPase blocker, potentiated with lithium; CHO-M1 cells, IP1 TR-FRET (IP-One), carbachol + lithium; Potency, µM (top dose mostly 59.4 µM), for inactives: at the top dose activity, negative = IMPase inhibition, actives largely listed as inhibitors; 210,000 compounds, 0.35% hits; AID 1457;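 also: IP1 builds up when IMPase is blocked and the TR-FRET signal falls; potency is read from the fitted curve at half-maximal effect; plate controls were basal vehicle for no effect and high inhibitor control for full effect; nearly all actives have a fitted effect of over 50% in size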
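Readout is a homogeneous TR-FRET IP1 immunoassay (Ex 320, Em 665 and 620), where raised cytosolic IP1 lowers signal. Cells were CHO-M1 treated 30 min at 37C with test compounds plus a little lithium; AC50 values came from Hill-equation fitting.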
PNC assembly inh = blocks assembly of the perinucleolar compartment. PC3M PTB-GFP, PNC prevalence imaging, 16 h; active compounds read low. activity change (PNC), negative = inhibition, % at 10 µM. 140,000 compounds, 3.1% hits. AID 2417;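 active = readout at or below -70, meaning at least 70% loss of cells showing the perinucleolar compartment, a nuclear body marking cancer cells; inconclusive = readout between -30 and a set limit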;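 also: plate controls were DMSO wells for no effect and camptothecin positive control wells for full effect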
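Read-out is percentage of cells bearing a perinucleolar compartment, from automated 20x imaging of fixed, Hoechst-stained PC3M PTB-GFP cells. Cells were seeded 4 h, then exposed 16 h to compound (23 nl of library stock) in duplicate plates.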
* marks the source's active call; other numbers are inactive results; ? = inconclusive; . = no result given; [ ] = remark or other dose. Unless noted, calls follow the shape of the dose curve; as a rule, active = well fitted curve in the direction sought with a large enough effect; inconclusive = small, poorly fitted or top-dose-only effect, or another doubt; inactive = no such curve, though single readings can be large; an effect the other way counts as inactive or inconclusive. Unless noted, % is scaled to controls: 0 for no effect and ±100 for the full control effect.

SMILES | IMPase cell inh | HPGD inh | 12-hLO inh | ALOX15B inhib | IMPase Li inh | PNC assembly inh
CCOC(=O)C1CCCN(C(=O)c2cc(-c3ccccc3)on2)C1 (configuration not stated) | ? | 28µM* | 2% | 0% | 15%[38.3 µM] | 2
Cn1cc(/C=N\NC(=O)C2COc3ccccc3O2)c2ccccc21 (configuration not stated) | . | ? | -2% | . | -4% | ?
Cc1cccc(NC(=O)CSc2nc(N)c(NC(=O)c3cccs3)c(=O)[nH]2)c1C | . | 0% | -1% | . | -4% | 36
O=C(O)/C=C(/C(=O)O)[C@]12CCN3CC4=CCO[C@@H]5CC(=O)N[C@@H]1C5[C@H]4C[C@H]32 (some centres not stated) | . | -5% | . | . | ? | .
CCCCCCC(=O)N(O)C1CC(=O)N(Cc2ccccc2)C1=O (configuration not stated) | -12[1.84 µM] | 18µM* | -8% | -26%[11.4 µM] | 11%[38.3 µM] | ?
COc1ccc(CNc2oc(COc3ccc(Cl)cc3)nc2C#N)cc1 | 9 | -23% | -18% | -10% | 34%[38.3 µM] | -11
CCOc1ccc(NC(=O)C(c2ccccn2)N(C(=O)CCl)c2ccc(F)cc2)cc1 (configuration not stated) | 0 | 1% | 0% | . | 3% | -16
COc1cccc(-c2nnc3sc(-c4ccccc4)nn23)c1 | 11 | -25% | -8% | 0% | -6%[38.3 µM] | ?
CCOC(=O)C1C(=O)CC(C)(O)C(C(=O)OCC)C1c1ccc(N(CC)CC)cc1 (configuration not stated) | 12 | 7% | 2% | . | 15% | -119*
Cc1ccc(CN(c2ccc(C(=O)N3CCCC3)cc2)S(C)(=O)=O)cc1 | 3 | -13% | -4% | -1% | 0%[38.3 µM] | -83*
COc1ccc(Nc2nc(N)nc(CSc3n[nH]c(-c4ccccc4)n3)n2)cc1 | 14 | 22µM* | -4% | 26% | 12%[38.3 µM] | 35
CC(=O)c1ccc(S(=O)(=O)N2CCC(NC(=O)Nc3cccc(F)c3)CC2)cc1 | . | . | . | . | -4% | .
COC(=O)c1sc(N)c(C(=O)OC)c1COC(=O)c1c(C)noc1C | 2 | 18µM* | -9% | -8% | 0%[38.3 µM] | -21
COc1ccc(-c2cc(C(=O)N3CCCCC3)no2)cc1OC | 2 | 14µM* | -5% | -3% | 3%[38.3 µM] | ?
CCOc1ccccc1NC(=O)CCN1CCN(S(=O)(=O)c2ccc(Br)cc2)CC1 | -9 | -14% | 0% | 9% | 28%[38.3 µM] | -107*
CC1=NN2C(=N)/C(=C\c3ccc(SCc4ccccc4)o3)C(=O)N=C2S1 | 6 | -22% | -1% | ? | 38%[38.3 µM] | 21
C/C=C/C=C/C(=O)Nc1nccs1 | . | -21% | -5% | . | 1% | -116*
COC(=O)N1CCC2(CCCN(C(c3ccccc3)c3ccccc3)C2)CC1 | . | 1% | -3% | 0% | 16% | .
CC(Oc1ccccc1F)C(=O)/C=C/N(C)C (configuration not stated) | 7 | 28µM* | -5% | -14% | -7%[38.3 µM] | -13
CC(=O)NC1C(=O)N=C(SCC(=O)NCc2ccccc2)NC1=O (configuration not stated) | -5 | -9% | 3% | . | 6% | -100*
O=C(CN1C(=O)c2ccccc2C1=O)Nc1nc(-c2cccc([N+](=O)[O-])c2)cs1 | 4 | -10% | 1% | -7% | 18%[38.3 µM] | 33
CCNC(=O)CSc1nnc(-c2cc(-c3ccc(Cl)cc3)nc3ccccc23)o1 | 1 | -19% | -8% | . | 11% | 14
CC(C)(C)NC(=O)NC(=O)COC(=O)c1nc(-c2ccccc2)n(-c2cccc(C(F)(F)F)c2)n1 | . | -18% | -3% | . | -6% | -112*
Cc1ccccc1C(=O)Nc1ccc(Br)c(C)n1 | 4 | -20% | 4% | 5% | 30%[38.3 µM] | -107*
COc1ccc(-c2cc(-c3ccccc3)c(C#N)c(=S)[nH]2)cc1 | . | . | . | . | -23% | .
CC1(C)Cc2c(sc3nnn(Cc4ccccc4)c(=O)c23)CO1 | . | 32µM* | -6% | . | 18% | 14
CC1CCc2c(sc(NC(=O)c3ccccc3)c2C(=O)Nc2ccccc2)C1 (configuration not stated) | -5 | . | . | . | . | .
Cc1ccc(-c2ccc(/C=N/N3C(=O)C4C5C=CC(CC5)C4C3=O)o2)c([N+](=O)[O-])c1 (configuration not stated) | 5 | 16µM* | -13% | -6% | 41%[38.3 µM] | 31
